This is one part of a sample in which the strongest signals are shown more often than they occur.
What was measured:
Test in all cases: glycan array binding signal (z-score within array); higher = stronger binding
Settings in all cases: glycan notation: IUPAC condensed, linker removed
[1] = molecular target: Fuc(a1-2)[GalNAc(a1-3)]Gal(b1-4)Glc
Procedure, shortened: (§1)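 Glycan array data were curated from 3228 arrays in the Consortium for Functional Glycomics database and kept only where the protein sequence was available. Glycan names were converted to IUPAC-condensed notation, and columns mapping to the same glycan were averaged. The binding signal is a within-array Z-score, averaged across arrays of the same protein sequence at different concentrations or buffers and across linkers. Negative Z-scores can be read as non-binding.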

[2] = molecular target: Fuc(a1-2)[GalNAc(a1-3)]Gal(b1-4)[Fuc(a1-3)]GlcNAc
Procedure, shortened: as §1

Gal(a1-4)Gal(b1-4)Glc = molecular target: Gal(a1-4)Gal(b1-4)Glc
Procedure, shortened: as §1

Gal(b1-3)Gal = molecular target: Gal(b1-3)Gal
Procedure, shortened: as §1

Gal(b1-4)GlcNAc = molecular target: Gal(b1-4)GlcNAc
Procedure, shortened: as §1

[3] = molecular target: Gal(b1-4)GlcNAc(b1-2)Man(a1-3)[Gal(b1-4)GlcNAc(b1-2)Man(a1-6)]Man(b1-4)GlcNAc(b1-4)GlcNAc
Procedure, shortened: as §1

GalNAc(a1-3)Gal = molecular target: GalNAc(a1-3)Gal
Procedure, shortened: as §1

GalNAc(b1-4)GlcNAc = molecular target: GalNAc(b1-4)GlcNAc
Procedure, shortened: as §1

[4] = molecular target: GlcNAc(b1-2)Man(a1-3)[GlcNAc(b1-2)Man(a1-6)]Man(b1-4)GlcNAc(b1-4)GlcNAc
Procedure, shortened: as §1

GlcNAc(b1-3)Gal = molecular target: GlcNAc(b1-3)Gal
Procedure, shortened: as §1

[5] = molecular target: GlcNAc(b1-6)Gal(b1-4)GlcNAc
Procedure, shortened: as §1

[6] = molecular target: Man(a1-2)Man(a1-2)Man(a1-6)[Man(a1-3)]Man
Procedure, shortened: as §1

[7] = molecular target: Man(a1-2)Man(a1-3)[Man(a1-2)Man(a1-6)]Man
Procedure, shortened: as §1

[8] = molecular target: Man(a1-3)[Man(a1-6)]Man(a1-6)[Man(a1-3)]Man(b1-4)GlcNAc(b1-4)GlcNAc
Procedure, shortened: as §1

[9] = molecular target: Neu5Ac(a2-3)Gal(b1-3)[Neu5Ac(a2-3)Gal(b1-4)]GlcNAc
Procedure, shortened: as §1

Neu5Ac(a2-3)Gal(b1-4)Glc = molecular target: Neu5Ac(a2-3)Gal(b1-4)Glc
Procedure, shortened: as §1

Neu5Ac(a2-6)Gal(b1-4)Glc = molecular target: Neu5Ac(a2-6)Gal(b1-4)Glc
Procedure, shortened: as §1

[10] = molecular target: Neu5Ac(a2-8)Neu5Ac(a2-8)Neu5Ac(a2-8)Neu5Ac(a2-3)[GalNAc(b1-4)]Gal(b1-4)Glc
Procedure, shortened: as §1

[11] = molecular target: Fuc(a1-2)[GalNAc(a1-3)]Gal(b1-4)GlcNAc
Procedure, shortened: as §1

Gal(a1-3)Gal(b1-3)Glc = molecular target: Gal(a1-3)Gal(b1-3)Glc
Procedure, shortened: as §1

[12] = molecular target: Gal(a1-3)Gal(b1-4)[Fuc(a1-3)]GlcNAc
Procedure, shortened: as §1

Gal(a1-4)Gal(b1-4)Gal = molecular target: Gal(a1-4)Gal(b1-4)Gal
Procedure, shortened: as §1

Gal3S(b1-3)GlcNAc = molecular target: Gal3S(b1-3)GlcNAc
Procedure, shortened: as §1

Gal6S(b1-4)Glc = molecular target: Gal6S(b1-4)Glc
Procedure, shortened: as §1

GlcA(b1-3)Gal = molecular target: GlcA(b1-3)Gal
Procedure, shortened: as §1

GlcA(b1-6)Gal = molecular target: GlcA(b1-6)Gal
Procedure, shortened: as §1

[13] = molecular target: GlcNAc(b1-3)[GlcNAc(b1-6)]GlcNAc
Procedure, shortened: as §1

[14] = molecular target: GlcNAc(b1-4)GlcNAc(b1-4)GlcNAc(b1-4)GlcNAc(b1-4)GlcNAc
Procedure, shortened: as §1

[15] = molecular target: Neu5Ac(a2-3)Gal(b1-4)[Fuc(a1-3)]GlcNAc
Procedure, shortened: as §1

[16] = molecular target: Neu5Ac(a2-3)Gal(b1-4)[Fuc(a1-3)]GlcNAc(b1-3)Gal
Procedure, shortened: as §1

[17] = molecular target: Neu5Ac(a2-3)GalNAc(b1-4)GlcNAc
Procedure, shortened: as §1

[18] = molecular target: Neu5Ac(a2-3)[GalNAc(b1-4)]Gal(b1-4)Glc
Procedure, shortened: as §1

[19] = molecular target: Neu5Ac(a2-3)[Neu5Ac(a2-6)]GalNAc
Procedure, shortened: as §1

[20] = molecular target: Neu5Ac(a2-6)Gal(b1-4)GlcNAc(b1-3)Gal(b1-4)[Fuc(a1-3)]GlcNAc(b1-3)Gal(b1-4)[Fuc(a1-3)]GlcNAc
Procedure, shortened: as §1

Neu5Ac(a2-6)GalNAc = molecular target: Neu5Ac(a2-6)GalNAc
Procedure, shortened: as §1

Gal(a1-3)Gal(b1-4)Glc = molecular target: Gal(a1-3)Gal(b1-4)Glc
Procedure, shortened: as §1

[21] = molecular target: Gal(b1-3)[Fuc(a1-4)]GlcNAc
Procedure, shortened: as §1

Gal(b1-4)Glc6S = molecular target: Gal(b1-4)Glc6S
Procedure, shortened: as §1

Glc(b1-4)Glc = molecular target: Glc(b1-4)Glc
Procedure, shortened: as §1

[22] = molecular target: GlcNAc(a1-6)Gal(b1-4)GlcNAc
Procedure, shortened: as §1

GlcNAc(b1-3)Gal(b1-4)Glc = molecular target: GlcNAc(b1-3)Gal(b1-4)Glc
Procedure, shortened: as §1

[23] = molecular target: GlcNAc(b1-3)Gal(b1-4)GlcNAc
Procedure, shortened: as §1

[24] = molecular target: Man(a1-2)Man(a1-3)[Man(a1-2)Man(a1-6)]Man(a1-6)[Man(a1-2)Man(a1-2)Man(a1-3)]Man
Procedure, shortened: as §1

[25] = molecular target: Neu5Ac(a2-3)Gal(b1-3)[Fuc(a1-4)]GlcNAc(b1-3)Gal(b1-4)[Fuc(a1-3)]GlcNAc
Procedure, shortened: as §1

[26] = molecular target: Neu5Ac(a2-3)Gal(b1-3)[Neu5Ac(a2-6)]GalNAc
Procedure, shortened: as §1

[27] = molecular target: Neu5Ac(a2-3)Gal(b1-4)GlcNAc(b1-2)Man(a1-3)[Neu5Ac(a2-6)Gal(b1-4)GlcNAc(b1-2)Man(a1-6)]Man(b1-4)GlcNAc(b1-4)GlcNAc
Procedure, shortened: as §1

[28] = molecular target: Neu5Ac(a2-3)Gal(b1-4)GlcNAc(b1-3)Gal(b1-3)GlcNAc
Procedure, shortened: as §1

Neu5Ac(a2-6)Gal = molecular target: Neu5Ac(a2-6)Gal
Procedure, shortened: as §1

Neu5Ac(a2-8)Neu5Ac = molecular target: Neu5Ac(a2-8)Neu5Ac
Procedure, shortened: as §1

[29] = molecular target: Neu5Ac(a2-8)Neu5Ac(a2-8)Neu5Ac(a2-3)[GalNAc(b1-4)]Gal(b1-4)Glc
Procedure, shortened: as §1

[30] = molecular target: Neu5Ac(b2-6)Gal(b1-4)GlcNAc
Procedure, shortened: as §1

[31] = molecular target: Neu5Ac(a2-6)GlcNAc(b1-4)GlcNAc(b1-4)GlcNAc
Procedure, shortened: as §1

B1: PMA (Polygonatum multiflorum) (protein)
chain: LLTTTLFVFISSTRSLASTNVLYSDVGNAILNAKESLIYGDYRLDMQSDCNLVLYNKAAPYWASGTRWSWGGNCHLNLQSNGELVMYAYLGRTRIAIWRSGIISATGSYALVLKYDGALHVHGPSLWSTNATGPTTPTTASWSIDSTLWSGDVATIGPTIANGDYKLELLDTCNLTLSNTKTGQVLWYTNTTDWVHDCYVNIEGNGELKIKYLGGATLWSNKVGAGYTNNYVLGLRPDGKLDTYNAPIWSPTIGPGVHVAPAVYNASSNAVAAEGNGEKIAMVTGRAKNST
In the case of B1, the “glycan array binding signal (z-score)” value [1] is reported as -0.249, the “glycan array binding signal (z-score)” value [2] is reported as -0.236 and the “glycan array binding signal (z-score)” value (Gal(a1-4)Gal(b1-4)Glc) is reported as -0.244. For the same binder, the “glycan array binding signal (z-score)” value (Gal(b1-3)Gal) was -0.195, the “glycan array binding signal (z-score)” value (Gal(b1-4)GlcNAc) was -0.068 and the “glycan array binding signal (z-score)” value [3] was 7.37. The “glycan array binding signal (z-score)” value (GalNAc(a1-3)Gal) was -0.253, the “glycan array binding signal (z-score)” value (GalNAc(b1-4)GlcNAc) was -0.246 and the “glycan array binding signal (z-score)” value [4] was 5.03. For the same binder, the “glycan array binding signal (z-score)” value (GlcNAc(b1-3)Gal) was -0.263, the “glycan array binding signal (z-score)” value [5] was -0.255 and the “glycan array binding signal (z-score)” value [6] was 5.65. For the same binder, the “glycan array binding signal (z-score)” value [7] was 4.98, the “glycan array binding signal (z-score)” value [8] was 2.16 and the “glycan array binding signal (z-score)” value [9] was -0.191. The “glycan array binding signal (z-score)” value (Neu5Ac(a2-3)Gal(b1-4)Glc) was -0.233, the “glycan array binding signal (z-score)” value (Neu5Ac(a2-6)Gal(b1-4)Glc) was -0.255 and the “glycan array binding signal (z-score)” value [10] was -0.245.

B2: TIM-1 (Mus musculus), AAL35774 (protein)
chain: MNQIQVFISGLILLLPGAVDSYVEVKGVVGHPVTLPCTYSTYRGITTTCWGRGQCPSSACQNTLIWTNGHRVTYQKSSRYNLKGHISEGDVSLTIENSVESDSGLYCCRVEIPGWFNDQKVTFSLQVKPEIPTRPPTRPTTTRPTATGRPTTISTRSTHVPTSIRVSTSTPPTSTHTWTHKPEPTTFCPHETTAEVTGIPSHTPTDWNGTVTSSGDTWSNHTEAIPPGKPQKNPTKGFYVGICIAALLLLLLVSTVAITRYILMKRKSASLSVVAFRVSKIEALQNAAVVHSRAEDNIYIVEDRP
For B2, the “glycan array binding signal (z-score)” value [11] was -0.268, the “glycan array binding signal (z-score)” value (Gal(a1-3)Gal(b1-3)Glc) was -0.335 and the “glycan array binding signal (z-score)” value [12] was 2.6. For the same binder, the “glycan array binding signal (z-score)” value (Gal(a1-4)Gal(b1-4)Gal) was 1.46, the “glycan array binding signal (z-score)” value (Gal3S(b1-3)GlcNAc) was -0.247 and the “glycan array binding signal (z-score)” value (Gal6S(b1-4)Glc) was -0.128. The “glycan array binding signal (z-score)” value (GlcA(b1-3)Gal) was 2.46, the “glycan array binding signal (z-score)” value (GlcA(b1-6)Gal) was 2.12 and the “glycan array binding signal (z-score)” value [13] was -0.61. The “glycan array binding signal (z-score)” value [14] was 1.29, the “glycan array binding signal (z-score)” value [15] was -0.451 and the “glycan array binding signal (z-score)” value [16] was -0.414. For the same binder, the “glycan array binding signal (z-score)” value [17] was -0.411, the “glycan array binding signal (z-score)” value [18] was -0.433 and the “glycan array binding signal (z-score)” value [19] was 0.386. The “glycan array binding signal (z-score)” value [20] was -0.125 and the “glycan array binding signal (z-score)” value (Neu5Ac(a2-6)GalNAc) was -0.529.

B3: Ficolin A (Rattus norvegicus), Q9WTS8 (protein)
chain: MWWPMLWAFPVLLCLCSSQALGQESGACPDVKIVGLGAQDKVAVIQSCPSFPGPPGPKGEPGSPAGRGERGLQGSPGKMGPPGSKGEPGTMGPPGVKGEKGERGTASPLGQKELGDALCRRGPRSCKDLLTRGIFLTGWYTIYLPDCRPLTVLCDMDVDGGGWTVFQRRVDGSINFYRDWDSYKRGFGNLGTEFWLGNDYLHLLTANGNQELRVDLREFQGQTSFAKYSSFQVSGEQEKYKLTLGQFLEGTAGDSLTKHNNMAFSTHDQDNDTNGGKNCAALFHGAWWYHDCHQSNLNGRYLPGSHESYADGINWLSGRGHRYSYKVAEMKIRAS
For B3, the “glycan array binding signal (z-score)” value [11] was -0.02, the “glycan array binding signal (z-score)” value (Gal(a1-3)Gal(b1-4)Glc) was -0.071 and the “glycan array binding signal (z-score)” value [12] was -0.105. The “glycan array binding signal (z-score)” value [21] was -0.069, the “glycan array binding signal (z-score)” value (Gal(b1-4)Glc6S) was -0.092 and the “glycan array binding signal (z-score)” value (Glc(b1-4)Glc) was -0.11. The “glycan array binding signal (z-score)” value [22] was 17.3, the “glycan array binding signal (z-score)” value [4] was -0.048 and the “glycan array binding signal (z-score)” value (GlcNAc(b1-3)Gal(b1-4)Glc) was -0.056. The “glycan array binding signal (z-score)” value [23] was -0.094, the “glycan array binding signal (z-score)” value [24] was -0.092 and the “glycan array binding signal (z-score)” value [25] was -0.064. The “glycan array binding signal (z-score)” value [26] was 0.325, the “glycan array binding signal (z-score)” value [27] was -0.027 and the “glycan array binding signal (z-score)” value [28] was -0.098. For the same binder, the “glycan array binding signal (z-score)” value [18] was 0.265, the “glycan array binding signal (z-score)” value (Neu5Ac(a2-6)Gal) was -0.042 and the “glycan array binding signal (z-score)” value (Neu5Ac(a2-8)Neu5Ac) was 0.58. The “glycan array binding signal (z-score)” value [29] was -0.047 and the “glycan array binding signal (z-score)” value [30] was 1.16.

B4: ASAL (Allium sativum), P83886 (protein)
chain: MGRTTSSPKAMMRIATVAAILTILASTCMARNVLTNGEGLYAGQSLDVEQYKFIMQDDCNLVLYEYSTPIWASNTGVTGKNGCRAVMQRDGNFVVYDVNGRPVWASNSVRGNGNYILVLQKDRNVVIYGSDIWSTGTYRRSVGGAVVMAMNGTVDGGSVIGPVVVNQNVTAAIRKVGTGAA
In the case of B4, the “glycan array binding signal (z-score)” value [31] is reported as -0.29 and the “glycan array binding signal (z-score)” value (Neu5Ac(a2-8)Neu5Ac) is reported as -0.25.

Source: the supplement of paper PMC8728848
